Potency and activity change, positive = activation data for 103 compounds are collected here from PubChem BioAssay AID1458 (National Center for Advancing Translational Sciences (NCATS), 2008).

Each structure is given as a SMILES string. Out of some 210,000 compounds screened, about 5,900 (2.8%) were called active. A call without a number means that no potency is given here. Not shown: some 5% with an inconclusive outcome. Only a selection was taken, and actives are over-represented in it overall. A number with no mark means an inactive call. The call rests on the fitted dose curve; in most records, active means well fitted activation curve with a large enough effect; inconclusive means small, poorly fitted or top-dose-only effect; inactive means no such curve, though single readings can be large or run the other way.
Potency means the concentration at half of the fitted maximal effect.

The assay is described as follows: qHTS Assay for Enhancers of SMN2 Splice Variant Expression. Further: nearly all actives have a fitted effect of over 55% in size. To be noted: HEK293 SMN2-luciferase splicing reporter, luminescence, 30-36 h; series mostly up to 46.1 µM. The gist of the method: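 HEK293 cells carry an SMN2 minigene-luciferase reporter in which exon 7 inclusion puts luciferase in frame. Cells were seeded at 2000 cells/well, attached for 10-12 hours, then exposed to compounds for 30-36 hours at 37C before ONE-Glo luminescence.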
For orientation: In qHTS, concentration-response curves come from the screen itself.
Regarding `C/C=C/c1ccc(OCCOc2ccc(C=O)cc2OC)c(OC)c1`, the Potency result was “inactive”. Same read-out and setting: under `Cc1cc(C)c2oc(C(=O)Nc3ccc(S(=O)(=O)N(C)c4ccccc4)cc3)cc(=O)c2c1` stands “inactive”; under `COc1cccc(CNC(=O)c2ccc3c(c2)N(Cc2ccc(C(F)(F)F)cc2)C(=O)c2ccccc2S3)c1OC`, “inactive”; under `CCCOc1ccc(C(=O)NCCc2ccccc2)cc1`, 14.1 µM (active). Same read-out and setting: under `COc1cc(/C=C2/C(=O)ON=C2C)ccc1OCc1ccccc1F` stands “inactive”; under `COc1ccc(C(=O)Nc2nncs2)c(OC)c1`, 11.2 µM (active).

Regarding `COc1ccc(-c2noc(CSc3nc4ccc(C)cc4[nH]3)n2)cc1`, the Potency entry is “inactive”. For the compound `CC(C)(C)c1ccc(/C=C/C(=O)NC2CCS(=O)(=O)C2)cc1` (stereo not drawn), the Potency result was “inactive”. The same measure, in the same setting: next, `Cc1ccc(-n2nc(C)c(/C=N/NC(=O)c3cccs3)c2Cl)cc1`: “inactive”; `CCc1ccccc1NS(=O)(=O)c1ccc2nc(-c3ccccc3)[nH]c2c1`: “inactive”. On the same count and under the same terms, next, `Cc1csc(SCC(=O)Nc2sccc2C#N)n1`: 12.6 µM (active). On the same count and under the same terms, next, `CC(=O)Nc1ccc(NC(=O)C(C)OC(=O)c2ccccc2C(=O)c2ccc(Cl)c([N+](=O)[O-])c2)cc1` (stereo not drawn): 25.1 µM (active). On to `O=C(Nc1nnc(SCc2ccccc2)s1)c1ccco1`, for which the Potency entry is “inactive”. On to `COc1ccccc1Cc1nc(-c2ccc(C)cc2)no1`, for which the Potency result is “inactive”. On the same count and under the same terms, next, `CCCCSc1nnc(-c2ccc(C)cc2)o1`: 11.2 µM (active).

For the compound `Cc1ccc(NC(=O)NC(=O)N(C2CCCCC2)S(=O)(=O)c2ccccc2)cc1`, the Potency was 7.94 µM (active). On the same count and under the same terms, under `CCN(C(=O)Cn1cc(S(=O)(=O)N2CCN(c3ccccc3F)CC2)c2ccccc2c1=O)c1ccc(C)c(C)c1` stands “inactive”; under `COCCCNC(=O)c1c(NC(=O)c2cc(=O)c3cc(C)c(C)cc3o2)sc2c1CCCC2`, “inactive”; under `CC(=O)c1c(C)[nH]c(C(=O)NCc2ccc(C)cc2)c1C`, “inactive”. For `COc1ccc(C(CC(=O)c2ccccc2)S(=O)(=O)c2ccccc2)cc1` (stereo not drawn), the Potency is 12.6 µM (active). On the same count and under the same terms, under `COc1ccc(C2CC(c3cccs3)=Nc3ccccc3S2)cc1OC` (stereo not drawn) stands “inactive”. As for `O=C(O)c1ccc(N=NN2CCOCC2)cc1`, the activity change, positive = activation was -3.34% [at 1.84 µM]. With `COc1ccccc1N1CCN(C(=O)c2cn(-c3ccccc3)nc2-c2cccnc2)CC1`, the Potency is 22.4 µM (active). `CC(=O)Nc1ccn(Cc2c(F)cccc2Cl)n1`: the Potency entry was “inactive”. The same measure, in the same setting: next, `O=C(Nc1ccc(Br)cn1)c1ccc([N+](=O)[O-])o1`: “inactive”; `COc1ccc(CNC(=O)Cn2nnc(-c3ccccc3F)n2)cc1`: “inactive”; `COc1cccc(Cn2c(SCc3ccc(C(=O)N4CCC(C)CC4)cc3)nc3ccncc32)c1`: “inactive”. Same read-out and setting: under `CCOC(=O)c1cc(NC(=O)c2cccnc2)cc(C(=O)OCC)c1` stands “inactive”; under `CCC(=O)N1CCc2cc(Br)cc(S(=O)(=O)CCC(=O)N3CCN(c4ccc(F)cc4)CC3)c21`, “inactive”. As for `CCN1CCN(Cc2c(O)ccc3oc(C)c(C(=O)Nc4ccc(C)cc4C)c23)CC1`, the Potency entry was “inactive”.

With `CS(=O)(=O)n1nc(-c2ccccc2)nc1NCc1ccco1`, the Potency result was “inactive”. For the compound `CCc1nonc1NC(=O)c1oc2ccc(Cl)cc2c1C`, the Potency entry is “inactive”. Same read-out and setting: under `Cc1cc2nc(-c3ccc(NC(=O)c4cccnc4)cc3)oc2cc1C` stands 12.6 µM (active). Same read-out and setting: under `Cc1ccccc1OCC(=O)Nc1c(C(=O)Nc2ccccc2F)oc2ccccc12` stands “inactive”; under `Cc1ccc(/C=N\n2c(-c3ccccc3)n[nH]c2=S)s1`, “inactive”; under `Cc1ccccc1NC(=O)c1cc2c([nH]c1=O)CC(C)(C)CC2=O`, “inactive”. Regarding `Cc1ccc(-n2c3nc(=O)[nH]c(=O)c-3cc3c(Cl)cccc32)cc1`, the Potency result is “inactive”. As to `COc1cccc(NC(=O)CCNS(=O)(=O)c2ccc3c(c2)oc(=O)n3C)c1`, the Potency entry is “inactive”. For the compound `O=C(NC1CC1)c1ccc(-c2ccccc2)cc1`, the Potency is 11.2 µM (active). On the same count and under the same terms, under `CCOC(=O)c1c(N)nn(C(=O)c2ccccc2)c1-c1ccccc1` stands “inactive”; under `Cc1nc2ccc(NC(=O)C(F)(F)F)cc2o1`, “inactive”.

`CCc1ccc(C2CC(=O)c3c([nH]c(C(=O)OCc4ccc(C)cc4)c3C)C2)cc1` (stereo not drawn): the Potency entry was “inactive”. Same read-out and setting: under `COc1ccc(-n2c(SCC(N)=O)nc3c(oc4ccccc43)c2=O)cc1` stands “inactive”; under `CN1C(=O)/C(=C/C=C2\SCCN2C)OC1=S`, 12.6 µM (active); under `O=C(NNc1ncnc2c1cnn2-c1ccccc1)c1ccco1`, “inactive”.

For the compound `CSc1ccccc1-c1nnc(-c2ccc(Cl)cc2)o1`, the Potency is 14.1 µM (active). Same read-out and setting: under `COc1ccc(C(F)(F)F)cc1NC(=O)c1sc2nc(-c3cccs3)ccc2c1N` stands “inactive”; under `COCCn1c(CCC(=O)Nc2cc(C)ccc2C)nc2cccnc21`, “inactive”; under `O=C(c1cccc2ccccc12)N1CCN(c2ccccc2F)CC1`, “inactive”. As to `COc1ccc(-c2csc(NC(=O)COC(=O)c3ccc(Br)o3)n2)cc1`, the Potency was 0.794 µM (active). The same measure, in the same setting: under `Cn1cc([N+](=O)[O-])c(C(=O)Nc2cnn(Cc3ccc(F)cc3)c2)n1` stands “inactive”; under `O=C(NC1=NCCS1)c1ccc(Cl)s1`, 15.8 µM (active). In the case of `CC(C)C(=O)Nc1ccc(C(=O)NNC(=O)c2cccs2)cc1`, the Potency entry is “inactive”. Turning to `Cc1nonc1C(=O)N/N=C/c1ccc(O)cc1`, the activity change, positive = activation was 1.94% [at 1.84 µM]. As for `COc1ccc(CNC(=O)Cc2coc3ccc(C(C)C)cc23)cc1`, the Potency entry is “inactive”.

With `Cc1cc2c(=O)n(C)c(SCC(=O)c3cc4ccccc4o3)nc2s1`, the Potency result is “inactive”. On the same count and under the same terms, under `Cc1ccc(N)cc1-n1c(C)ccc1C` stands 28.2 µM (active); under `CCCCCn1c(CCCNC(=O)c2ccccc2OC)nc2ccccc21`, “inactive”. On to `COc1ccc(C(=O)Nc2nonc2-c2ccc(OC)c(OC)c2)cc1Cl`, for which the Potency result is “inactive”. Take `CCC(=O)NC(=S)Nc1ccc(NC(=O)c2ccco2)c(Cl)c1`: the Potency result is “inactive”. On to `COc1ccc(C2=CC(c3ccccc3Cl)n3nc(-c4ccc(Cl)cc4)nc3N2)cc1` (stereo not drawn), for which the Potency result was “inactive”. In the case of `CCS(=O)(=O)C1=NSC2=NC(=O)/C(=C\c3cc(C)n(-c4cccc(OC)c4)c3C)C(=N)N21`, the Potency result was “inactive”. On the same count and under the same terms, next, `CCN(C(=O)c1sc2cc(OC)ccc2c1Cl)c1ccccc1`: “inactive”; `COc1ccc2nc(NC(=O)[C@@H]3CCCN3C(=O)c3cccs3)sc2c1`: “inactive”; `Cc1ccc(NC(=O)CN2C(=O)CC(C)Sc3ccccc32)c(C)c1` (stereo not drawn): “inactive”. For the compound `COc1ccc2c(c1)CCc1c(C(=O)Nc3cc(C)ccc3O)noc1-2`, the Potency entry is “inactive”. Still for that read-out and setting: next, `O=C1OC(C(=O)Nc2cccc(Br)c2)Cc2ccccc21` (stereo not drawn): “inactive”; `Cc1csc(NC(=S)Nc2cccc(Cl)c2)n1`: 14.1 µM (active); `Cc1noc(NS(=O)(=O)c2ccc(N/C=C/C(=O)c3ccccc3)cc2)c1C`: “inactive”. Take `CC(=O)OC(C(=O)NC1CCCCC1)c1ccccc1` (stereo not drawn): the Potency entry was “inactive”. The same measure, in the same setting: next, `O=C(Nc1ccc(Br)cc1)c1cc2nc(-c3ccccc3)cc(-c3ccccc3)n2n1`: “inactive”; `Cn1c(=O)c2c(nc(SCC(=O)Nc3ccc(F)cc3)n2Cc2ccc(Cl)cc2)n(C)c1=O`: “inactive”. The same measure, in the same setting: next, `Cc1ccc(-c2csc(NC(=O)Cc3cccs3)n2)cc1C`: “inactive”.

With `CC(C)(C)NC(=O)NC(=O)COC(=O)Cc1ccc(Cl)cc1Cl`, the Potency entry was “inactive”.

As for `CCc1nc2nc(C)cc(Nc3ccc(F)c(Cl)c3)n2n1`, the Potency result is “inactive”. Take `CCc1cccc(C)c1Nc1c(-c2ccc(N(C)C)cc2)nc2ncccn12`: the Potency entry was “inactive”. On the same count and under the same terms, under `Cc1ccccc1NC(=O)Cn1c(=O)n(CCc2ccccc2)c(=O)c2ccccc21` stands “inactive”; under `Cc1cccc(C(=O)N2CCCN(C(=O)c3cccc(C)c3)CC2)c1`, “inactive”. As for `O=C(OCc1nnc(-c2ccccc2)o1)c1ccc2c(c1)C(=O)N(CCc1ccccc1)C2=O`, the Potency entry was “inactive”.

As for `O=C(O)c1ccc(NC(=O)C2CCCCC2)cc1`, the Potency entry was “inactive”. With `COc1ccc(N=Cc2c(O)[nH]c3ccccc23)cc1OC`, the Potency was 14.1 µM (active).

Regarding `COc1ccc(-c2c3c(=O)n(C)c(=O)n(C)c3c3c(C)nc4ccccc4n23)cc1`, the Potency result is “inactive”. For `COc1ccc(C)cc1-n1c(-c2ccc(C)cc2)cc2c1CC(C)(C)CC2=O`, the Potency result is “inactive”.

`Cc1ccc(-n2nc(CO)c(C(=O)NCCc3ccccc3)n2)cc1`: the Potency result is “inactive”. The same measure, in the same setting: under `NC(=O)c1ccccc1NC(=O)c1ccccc1F` stands “inactive”; under `O=C(CNC(=O)C(c1ccccc1)c1ccccc1)N/N=C\c1ccc2c(c1)OCO2`, “inactive”; under `CCc1cc2c(cc3c(=O)n(CC(=O)NCCc4ccc(OC)c(OC)c4)ncn32)s1`, “inactive”. With `O=Cc1ccc(OCc2cn3ccccc3n2)cc1`, the Potency was 11.2 µM (active). Still for that read-out and setting: under `CCCCN(C)CCNC(=O)C1CCCN(S(=O)(=O)c2cccc3nsnc23)C1` (stereo not drawn) stands “inactive”.

Consider `CC(C)(C)c1ccc(C(=O)N2CCC(c3nc(-c4ccc(S(=O)(=O)N5CCCC5)cc4)no3)CC2)cc1`, for which the Potency result was “inactive”. For `NNC(=O)c1ccc(Cl)cc1Cl`, the Potency entry is “inactive”. Consider `O=c1ccn([C@@H]2O[C@H](COP(=O)(O)OP(=O)(O)OP(=O)(O)O)[C@@H](O)[C@H]2O)c(=O)[nH]1`, for which the Potency result is “inactive”. With `Cc1nc(-c2ccc(NC(=O)c3cccs3)cc2)cs1`, the Potency was 3.16 µM (active).

Take `Cc1cccc(NC(=O)CSc2nnc(-c3ccco3)o2)c1`: the Potency entry was “inactive”. Same read-out and setting: next, `Cc1ccccc1CSCC(=O)NC(=O)NC(C)(C)C`: “inactive”; `O=C(NC1CC1)c1cccc(Br)c1`: “inactive”; `O=C(/C=C/c1ccc2c(c1)OCO2)NCc1ccc(F)cc1`: “inactive”. On to `O=S(=O)(c1ccc(C2CCCCC2)cc1)N1CCN(c2ccc(Cl)c(Cl)c2)CC1`, for which the Potency entry is “inactive”.

On to `CCc1ccc(NC2Nc3cc(C)nn3S2)cc1` (stereo not drawn), for which the Potency is 11.2 µM (active). Same read-out and setting: under `CCn1c(SCc2ccccc2)nc2c(c1=O)SCC2` stands “inactive”; under `COC(=O)c1ccc(C2C(C(=O)Nc3ccccc3)=C(C)Nc3nc4ccccc4n32)cc1` (stereo not drawn), “inactive”.

With `CCOC(=O)c1c(NC(=O)CCl)sc(C(=O)N(CC)CC)c1C`, the Potency result was “inactive”. In the case of `COc1ccccc1Nc1nc(N)nc(N)c1S(=O)(=O)c1ccccc1`, the Potency entry was “inactive”.
